Assay [1] has as its system Zika virus NS2B-NS3 protease (unlinked complex). As to the kind of experiment: Primary screen GU Rhodamine qHTS for Zika virus inhibitors: Unlinked NS2B-NS3 protease assay (AID 1347159). Note: nearly all actives have a fitted effect of over 60% in size. In outline:
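Compounds, tested up to 114 microM, were incubated for 15 minutes with 25 nM unlinked NS2B-NS3 protease at pH 8.0. Cleavage of 1.5 microM Rhodamine110 substrate was then followed by fluorescence for 15 minutes.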
For orientation: qHTS replaces the single test concentration by a dilution series.

In assay [2] the test system is Zika virus NS2B-NS3 protease (linked construct). As to the kind of experiment: Primary screen NINDS Rhodamine qHTS for Zika virus inhibitors (AID 1347160). Note: nearly all actives have a fitted effect of over 55% in size. In outline:
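Percent inhibition, normalized to uninhibited and enzyme-free controls, is fitted to a 4-parameter Hill equation. Fluorescence change comes from a 15-min cleavage of 1.5 microM bis-peptide Rhodamine110 substrate by 25 nM linked NS2B-NS3 at room temperature.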

Records with an inconclusive call do not appear. Entries that show only a call come without a potency. Active and inactive are the calls of the source. Calls come from the whole dose curve; as a rule, active = well fitted inhibition curve with a large enough effect; inconclusive = small, poorly fitted or top-dose-only effect; inactive = no such curve, though single readings can be large or run the other way. Where a SMILES comes first, the peptide text is derived from it. Bridges are numbered along the chain shown (N, C = ends). [ ]: non-standard residue; d: D form. The star is where a group is joined. X1 = CCC(C)C(N)C1=NC(C(=O)*)CS1; dOrn = NCCC[C@@H](N)C(=O)O

As for `O=C1C[C@@H](c2ccc(O)cc2)Oc2cc(O)ccc21`, the Potency entry in assay [1] and in assay [2] was “inactive” each time.
On to `CC1=C2CC3OC3(C)CCC3OC3(C)CC2OC1=O` (stereo not given), for which the Potency result in assay [1] and in assay [2] was “inactive” throughout.
Take `C=C1CC/C=C(/CO)C(=O)C[C@@H]2[C@@H]1CC2(C)C`: the Potency entry in assay [1] and in assay [2] was “inactive” each time.
With `CCNC(=O)[C@H]1O[C@H](n2cnc3c(NCC(c4ccccc4)c4ccccc4)nc(C(=O)NCCNC(=O)NC4CCN(c5ccccn5)CC4)nc32)[C@H](O)[C@@H]1O`, the Potency result in assay [1] and in assay [2] was “inactive” throughout.
Regarding `CN1C(=O)N[C@@H](Cc2c[nH]c3c(Cl)cccc23)C1=O`, the Potency entry in assay [1] and in assay [2] was “inactive” each time.
As for `O=C(NN1CCCCC1)c1nn(-c2ccc(Cl)cc2Cl)c(-c2ccc(C#Cc3ccc(C(F)(F)F)cc3)s2)c1CNS(=O)(=O)N1CCCC1`, the Potency result in assay [1] and in assay [2] was “inactive” in each case.
`COc1cc2c(cc1OC)CN(C(=O)[C@@H](NCc1ccncc1)C(C)(C)C)CC2`: the Potency entry in assay [1] and in assay [2] was “inactive” throughout.
Consider `COc1cccc2c1CCC[C@H]2CN(C)CCc1ccc2ccoc2c1`, for which the Potency result in assay [1] and in assay [2] was “inactive” in each case.
With `O=C(Nc1cccnn1)N1CCC(=Cc2cccc(Oc3ccc(C(F)(F)F)cn3)c2)CC1`, the Potency entry in assay [1] and in assay [2] was “inactive” throughout.
As for `Cn1c(=O)cc(N2CCCC(N)C2)n(Cc2ccccc2C#N)c1=O` (stereo not given), the Potency result in assay [1] and in assay [2] was “inactive” each time.
In the case of `COC1(CC(C)C)NC(=O)C(O)(Cc2ccccc2)NC1=O` (stereo not given), the Potency entry in assay [1] and in assay [2] was “inactive” in each case.
On to `CC(=O)O[C@@H]1[C@H](O[C@@H]2OC[C@](O)(CO)[C@H]2O)[C@@H](O[C@@H]2O[C@@H](C)[C@H](O)[C@@H](O)[C@H]2O)[C@H](OC(=O)[C@]23CCC(C)(C)C[C@H]2C2=CCC4[C@@]5(C)C[C@H](O)[C@H](O[C@@H]6O[C@H](C(=O)O)[C@@H](O)[C@H](O)[C@H]6O)[C@@](C)(C(=O)O)C5CC[C@@]4(C)[C@]2(C)CC3)O[C@@H]1C` (stereo not given in full), for which the Potency result in assay [1] and in assay [2] was “inactive” in each case.
Turning to `CC[C@H]1OC(=O)[C@H](C)[C@@H](OC2C[C@@](C)(OC)[C@@H](O)[C@H](C)O2)[C@H](C)[C@@H](OC2O[C@H](C)C[C@H](NC)[C@H]2O)[C@](C)(O)C[C@@H](C)CN(C)[C@H](C)[C@@H](O)[C@]1(C)O` (stereo not given in full), the Potency result in assay [1] and in assay [2] was “inactive” each time.
Turning to `C=C1C(O[C@@H]2O[C@H](CO)[C@@H](O)[C@H](O)[C@@H]2O)CC2C(C)(C)C(O)CCC2(C)C1CC/C(C)=C\CO` (stereo not given in full), the Potency result in assay [1] and in assay [2] was “inactive” each time.
`CC1CCC(=O)CC(O)C(O)CC(=O)O1` (stereo not given): the Potency result in assay [1] and in assay [2] was “inactive” in each case.
Turning to `CC(=O)OC(CSC1CCC(=O)OC(C)CCC(=O)C1)C(=O)O` (stereo not given), the Potency result in assay [1] and in assay [2] was “inactive” each time.
For the compound `CCC(C)C(N)C1=NC(C(=O)N[C@@H](CC(C)C)C(=O)N[C@H](CCC(=O)O)C(=O)N[C@H](C(=O)N[C@H]2CCCCNC(=O)[C@H](CC(N)=O)NC(=O)[C@@H](CC(=O)O)NC(=O)[C@H](Cc3cnc[nH]3)NC(=O)[C@@H](Cc3ccccc3)NC(=O)[C@H]([C@@H](C)CC)NC(=O)[C@@H](CCCN)NC2=O)[C@@H](C)CC)CS1` (stereo not given in full) (X1-L[dE]IK[dOrn]I[dF]H[dD]N; lactam 4-C), the Potency result in assay [1] and in assay [2] was “inactive” each time.
For `COc1cc([C@H]2OC[C@@H]3[C@@H](c4ccc(O[C@@H]5O[C@H](CO)[C@@H](O)[C@H](O)[C@H]5O)c(OC)c4)OC[C@]23O)ccc1O`, the Potency result in assay [1] and in assay [2] was “inactive” each time.
For the compound `COCCN(C)Cc1ccc2nc3sc(C(=O)N(C)C4CCCCC4)cn3c2c1`, the Potency entry in assay [1] and in assay [2] was “inactive” in each case.
In the case of `CNC(=O)O[C@H]1COc2ccc(N3CCN(C4COC4)CC3)cc2[C@@H]1NC(=O)c1ccc(F)cc1`, the Potency entry in assay [1] and in assay [2] was “inactive” each time.
Take `CC(=O)NCCCCn1c2c(c3ccccc31)C(=O)NCC2`: the Potency entry in assay [1] and in assay [2] was “inactive” each time.
As to `C[C@@H]1O[C@@H](O[C@H]2[C@H](O[C@H]3CC[C@@]4(C)C(CC[C@]5(C)C4CC=C4[C@@H]6CC(C)(C)CC[C@]6(C(=O)O)CC[C@]45C)[C@]3(C)CO)OC[C@H](O)[C@@H]2O)[C@H](O)[C@H](O[C@@H]2OC[C@@H](O)[C@H](O)[C@H]2O)[C@H]1O` (stereo not given in full), the Potency result in assay [1] and in assay [2] was “inactive” throughout.
In the case of `C=C(C)C(=O)O[C@H]1C[C@@](C)(OC(C)=O)[C@@]2(O)CC[C@@](C)(O)[C@H](OC(C)=O)[C@@]23OC(=O)C(COC)=C13`, the Potency result in assay [1] and in assay [2] was “inactive” in each case.
For the compound `C=C(C(=O)OC)C1CCC2(C)C(O[C@@H]3O[C@H](CO)[C@@H](O)[C@H](O)[C@H]3O)CC(=O)C(C)C2C1O` (stereo not given in full), the Potency result in assay [1] and in assay [2] was “inactive” each time.
On to `C=CCc1ccc(O[C@@H]2O[C@H](CO[C@@H]3O[C@H](CO)[C@@H](O)[C@H](O)[C@H]3O)[C@@H](O)[C@H](O)[C@H]2O)c(O)c1`, for which the Potency result in assay [1] and in assay [2] was “inactive” in each case.

Values taken from PubChem BioAssay (NCATS).
